Compounds with a hit are over-represented: about 13% of the library has one in this group of screens.
Shiga inhibitor: Shiga toxin inhibition; Vero cells, Shiga toxin protein synthesis inhibition reporter; inhibition, % at 38.7 µM; hit rate 9.2% among 290,000; AID 2315; in the data active = inhibition mostly above about 28%, no sharp cut-off; inactive = mostly below about 43%; also: 0% is about no effect
Marburg entry inh: inhibitors of Marburg virus binding or cell entry; hit rate 1.8% among 300,000; Potency, µM (titrated, usually from 37.8 µM), inactives show at the highest dose activity change, negative = inhibition, hits mostly inhibitors; AID 540276; Marburg virus pseudotyped entry inhibition, cell reporter; calls by dose curve; tested in HEK293 cells; also: potency is read from the fitted curve at half-maximal effect; % is scaled to controls: 0 for no effect and ±100 for the full control effect
LASV entry inh: inhibitors of Lassa virus binding or cell entry; AID 540256; hit rate 1.2% among 300,000; Lassa virus pseudotype entry inhibition, cell reporter; Potency, µM (titrated, usually from 37.9 µM), without a hit: top-dose activity change, negative = inhibition, actives largely listed as inhibitors; calls by dose curve; tested in HEK293 cells; also: potency is read from the fitted curve at half-maximal effect; % is scaled to controls: 0 for no effect and ±100 for the full control effect; nearly all actives have a fitted effect of over 50% in size
HCV inhibitor: HCV inhibition | Potency, µM (top dose mostly 41.8 µM), for the others: at the highest dose activity change, negative = inhibition, hits mostly inhibitors | hit rate 3.4% among 340,000 | Huh7.5.1 HCVcc-Cre infection, luciferase reporter, 44 h | AID 651820; active = well fitted inhibition curve with a large enough effect; inconclusive = small, poorly fitted or top-dose-only effect, or another doubt; inactive = no such curve, though single readings can be large or run the other way; also: potency is read from the fitted curve at half-maximal effect; % is scaled to controls: 0 for no effect and ±100 for the full control effect
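Cells seeded at 1,000/well and cultured 4 h, then compounds added followed by HCVcc-Cre virus (~0.5 moi). After 44 h further culture, luciferase substrate was added, plates held 15 min at room temperature, and luminescence read for 15 sec.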
FMDV antiviral: foot and mouth disease virus antiviral activity. FMDV antiviral cell-based qHTS. Potency, µM (titrated, usually from 57.9 µM), inactives show at the highest dose activity change, negative = inhibition, most hits filed as inhibitors. hit rate 1.2% among 410,000. AID 1159524; calls by dose curve; tested in HEK293T cells; also: read-out not given here; potency is read from the fitted curve at half-maximal effect; % is scaled to controls: 0 for no effect and ±100 for the full control effect; nearly all actives have a fitted effect of over 45% in size
CHX counter: affects cycloheximide protein synthesis inhibition readout, counter-screen. max response, %. cell reporter, cycloheximide protein synthesis inhibition counterscreen. hit rate 12% among 300,000. AID 2314; in the data active = max response mostly above about 13%, no sharp cut-off; inactive = mostly below about 14%; also: read at 38.3 µM for the half of the compounds with a filed dose; 0% is about no effect
* marks the source's active call; other numbers are inactive results; ? = inconclusive; / = not tested or not shown; [ ] = another dose, or the depositor's remark.

SMILES	Shiga inhibitor	Marburg entry inh	LASV entry inh	HCV inhibitor	FMDV antiviral	CHX counter
Cn1nnnc1Sc1ncnc2scc(Br)c12	/	/	/	/	22µM*	/
O=S(=O)(N1CCCCC1)N1CCN(CC(O)COc2ccc3cc(Br)ccc3c2)CC1 (stereo not given)	17	-21%	-28%	?	?	-3
COc1ccc2nc(Nc3nc(CSc4nc5ccccc5[nH]4)cc(=O)[nH]3)nc(C)c2c1	-9	11µM*	?	14µM*	?	-5
COC(=O)/C(=C/Nc1cccc2ccccc12)[N+](=O)[O-]	53*	10%	12%	-13%	/	28*
CCOc1ccc(C2Sc3ccccc3NC3=C2C(=O)OC3)cc1 (stereo not given)	27	13%	-9%	?	-13%	23*
COc1ccnc(CN(C)C(=O)C2CCC(=O)N(Cc3cccc(C(F)(F)F)c3)C2)c1 (stereo not given)	-4	1%[46.1 µM]	11%[46.1 µM]	10%	7%	-3
COc1ccc(C(=O)COC(=O)COc2cc(C)cc(C)c2)cc1	-7	12%	15%	/	-9%	-2
COC(=O)C(Nc1ccccc1Cl)(c1cc(C)c(O)c(C)c1)C(F)(F)F (stereo not given)	4	?	?	14µM*	-8%	-2
COc1cccc(Nc2ccc(Nc3cccc(OC)c3)nn2)c1	-4	0%	-14%	?	5%	-3
CC(=O)c1ccc(S(=O)(=O)N2CCn3cccc3C2c2ccc(F)c(F)c2)cc1 (stereo not given)	/	/	-28%[46.1 µM]	/	?	/
CCc1ccc(Nc2n[n+](-c3ccccc3)c(-c3ccc(SC)cc3)s2)cc1	34*	/	/	-26%	-4%	33*
Cc1ccc(NC(=O)Cc2n[nH]c(=O)c3ccccc23)cc1S(=O)(=O)N1CCCCCC1	/	?	?	10µM*	-14%	/
COc1ccc(/C=N/NC(=O)Cn2nnc3ccccc32)cc1OC	32*	0%	9%	-10%	10%	22*
O=C(CCCn1c(SCC(=O)Nc2ccccc2C(F)(F)F)nc2ccccc2c1=O)NCC1CCCO1 (stereo not given)	-16	-3%[46.1 µM]	-2%[46.1 µM]	1%	-8%	-1
O=C(NCC1CCCO1)C1CCN(c2ccc(S(=O)(=O)N3CCCC3)cc2)CC1 (stereo not given)	-3	13%	4%	14%	?	-1
COc1ccc(CNC(=O)COC(=O)c2n[nH]c3ccccc23)cc1	-13	-2%	?	12%	?	-1
CC(C)n1cnc2c(oc3ccccc32)c1=O	67*	?	?	-6%	66%	32*
Cc1ccc(-c2nnc(Nc3cccc(Cl)c3)c3ccccc23)cc1S(=O)(=O)N1CCN(C)CC1	/	?	12%[46.1 µM]	/	-15%	/
Fc1ccc([C@H]2CCNC[C@H]2COc2ccc3c(c2)OCO3)cc1	/	16µM*	/	/	-17%	/
Cc1nc(NC(=S)Nc2ccccc2)sc1C	127*	/	/	?	39%	43*
COc1cc(C(=O)Nc2ccccc2C(=O)NCc2cccnc2)cc(OC)c1OC	-9	?	/	4%	-1%	-2
Cc1ccc(/C=C/C(=O)c2c(C)cc(C)[nH]c2=O)cc1	-14	23µM*	?	?	?	-3
Cc1ccc(SCC(=O)Nc2cccc(C)c2)cc1	24	/	/	?	45%	19*
Cc1cc2nc(-c3ccc(Cl)cc3)c(Cc3cccc(Cl)c3)n2c(C)c1Br	/	/	/	/	-9%	/
CC(Oc1ccc(Cl)cc1Cl)C(=O)NCc1ccncc1 (stereo not given)	-2	-1%	1%	-20%	-16%	-3
SMILES	Shiga inhibitor	Marburg entry inh	LASV entry inh	HCV inhibitor	FMDV antiviral	CHX counter
CCN(CC)S(=O)(=O)c1cc(NC(=O)C2Cc3ccccc3C(=O)O2)ccc1C (stereo not given)	56*	/	/	?	-13%	27*
Cc1ccc(OCC(=O)Nc2ccc(F)cc2)cc1C	46*	-8%	1%	3%	/	39*
CC1=C(C(=O)Nc2cccc(C(=O)NC3CCCC(C)C3C)c2)SCCO1 (stereo not given)	2	/	/	13µM*	-22%	-5
O=C(Cc1ccc(Cl)cc1Cl)Nc1ccncc1	-16	-40%[46.1 µM]	-3%[46.1 µM]	8.9µM*	?	8
CCSc1ncc(Cl)c(C(=O)Nc2c(C(=O)Nc3cccc(C)c3)oc3ccccc23)n1	/	?	6%[46.1 µM]	/	-12%	/
Cn1cc(Cl)c(C(=O)NNC(=S)NC2CCCCC2)n1	54*	?	?	23%	8%	23*
CCOC(=O)c1c(NC(=O)c2cccs2)sc(C)c1CC	12	?	-17%	8.9µM*	-24%	4
Cc1cccc(NC(=O)C2CCN(S(=O)(=O)c3cccc4nsnc34)CC2)n1	-11	-20%	?	2%	?	-3
C=C(C)[C@@H]1CC=C(CN2CCC(N3CCC(C(=O)N4CCCC4)CC3)CC2)CC1	-3	?	?	?	?	-2
COc1cccc(OC)c1OCCCOc1c(OC)cccc1OC	-6	-13%[46.1 µM]	1%	-10%	-18%	-3
COc1ccc(N2C(=O)/C(=C/c3cccs3)C(=O)NC2=S)cc1	-13	16%[46.1 µM]	3%	-25%	25µM*	-1
Cc1ccc(-n2ncc3c(NCc4cccnc4)ncnc32)cc1C	115*	?	-23%[46.1 µM]	?	1%	45*
CCN(CC)S(=O)(=O)c1ccc2c(c1)nc(CCC(=O)Nc1cccc(C(F)(F)F)c1)n2CC	-20	11µM*	?	?	-10%	-4
COc1ccc(Nc2nc(-c3sc(C)nc3C)cs2)c(OC)c1	13	/	/	?	-16%	8.8*
CC(C)(C)c1cc(C(=O)/C=C/c2ccc(C(=O)O)cc2)cc(C(C)(C)C)c1	/	/	/	/	25µM*	/
COc1ccc(/C=N/NC(=O)c2ccccc2O)cc1Cn1nnc2ccccc21	50*	/	/	15%	10%	22*
COc1ccc(CC(C)N2CCN(Cc3ccccc3)CC2)cc1OC (stereo not given)	-9	?	9%[46.1 µM]	1%	5%	-1
NC(=O)CSc1nc2c(sc3ccccc32)c(=O)n1CCCC(=O)NCC1CCCO1 (stereo not given)	-6	-3%[46.1 µM]	-5%	12%	-8%	-1
CCn1nnnc1SCC(=O)c1cccc(OC)c1	14	?	1%	-6%	31%	19*
CCC(=O)c1ccc(OC(=O)N(C)c2ccccc2)cc1	75	14%[46.1 µM]	12%	0%	29%	26*
CCN(CC)C(=O)CSc1nnc(-c2ccccc2)c(-c2ccccc2)n1	6	-18%	-9%	2%	-18%	-4
Cn1c(=O)c2c(nc(SCC(=O)O)n2Cc2cccc(C(F)(F)F)c2)n(C)c1=O	-4	0%	7%	13%	-11%	-2

High-throughput results as filed in PubChem.
